Vc quorum ag – inducers of Vibrio cholerae quorum light production without autoinducers, primary screen, BH1578 luxS cqsA deficient, single point; V. cholerae BH1578 lux reporter, luminescence, 6 h; activation, % at 18.7 µM; actives 0.16% (n = 350,000); AID 588436, 2011; in the data active = activation mostly above about 9.7%, no sharp cut-off
PrPC TRFRET – inhibitors of human cell surface prion protein PrPC, primary screen, cell-based, TR-FRET; Major prion protein (Homo sapiens), P04156; actives 0.43% (n = 370,000); inhibition, % at 13.8 µM; TR-FRET read-out; in the data active = inhibition above about 24%; note: 0% = median of the test wells and 100% = reference compound wells
FBA Mtb inh – Mtb FBA enzyme inhibitors, primary screen, biochemical, fluorescence, strain H37Rv. purified M. tuberculosis FBA, fluorescence read-out. AID 588726, 2011. actives 2.3% (n = 360,000). inhibition, % at 1 µM;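 note: 0% = vehicle and 100% = reference inhibitor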
Target sequence (P9WQA3 whole entry, looked up): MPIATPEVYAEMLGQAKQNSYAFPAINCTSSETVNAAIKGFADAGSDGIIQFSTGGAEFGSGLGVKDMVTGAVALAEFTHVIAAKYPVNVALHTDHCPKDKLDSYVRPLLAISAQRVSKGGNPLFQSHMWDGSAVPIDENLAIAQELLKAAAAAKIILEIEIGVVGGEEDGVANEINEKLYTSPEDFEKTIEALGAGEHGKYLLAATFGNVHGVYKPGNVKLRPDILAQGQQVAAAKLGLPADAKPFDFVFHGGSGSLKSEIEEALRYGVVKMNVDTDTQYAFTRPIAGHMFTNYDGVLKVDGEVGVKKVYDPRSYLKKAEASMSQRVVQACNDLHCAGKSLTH
SARS 3CLpro inh – SARS-CoV 3CLpro protease inhibitors, primary screen, biochemical, quenched FRET. Replicase polyprotein 1ab (Severe acute respiratory syndrome coronavirus), P0C6X7. recombinant SARS-CoV 3CLpro, quenched FRET peptide cleavage. inhibition, % at 6 µM. actives 0.14% (n = 290,000). AID 1706, 2009; in the data active = inhibition above about 12%
GDH-TPI counter-1 – GDH-TPI coupling enzyme inhibitors, primary screen, artefact control for M. tuberculosis FBA inhibitor project, biochemical, absorbance, full deck | GDH-TPI coupled enzyme counterscreen, NADH absorbance | inhibition, % at 4.8 µM | actives 1.2% (n = 360,000) | AID 588335, 2011; in the data active = inhibition above about 30%;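 note: 0% = DMSO wells and 100% = wells lacking the enzyme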
Mtb FBA inh conf – M. tuberculosis aldolase blockers, biochemical, fluorescence, strain H37Rv, confirmation. shares compounds with FBA Mtb inh. purified M. tuberculosis FBA, fluorescence read-out. inhibition, % at 1 µM. actives 78% (n = 5,600). AID 651616, 2012;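 note: 0% = vehicle wells and 100% = reference inhibitor wells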
GDH-TPI counter-2 – GDH-TPI coupling enzyme inhibitors, artefact control for M. tuberculosis FBA inhibitor project, biochemical, fluorescence, high throughput; shares compounds with FBA Mtb inh; GDH-TPI coupled enzyme counterscreen; inhibition, % at 1 µM; actives 81% (n = 5,600); in the data active = inhibition above about 10%
Starred values were filed as active, the others as inactive; i = inactive; · = no result given; + = active, no number. Most compounds without a hit are left out; they make up all but 3.9% or so of the library. Cut-off read from the data, not from the text of the source, unless noted: active = inhibition above about 27%; inactive = the rest.

SMILES | Vc quorum ag | PrPC TRFRET | FBA Mtb inh | SARS 3CLpro inh | GDH-TPI counter-1 | Mtb FBA inh conf | GDH-TPI counter-2
CCOc1cc(/C=N/NC(=O)c2c(-c3ccccc3)noc2C)ccc1O | 0 | 4 | -6 | -1 | 29 | · | ·
Cc1nn2c3ccccc3n(CCN3CCCCC3)c2nc1=O | 0 | 0 | 32* | 0 | 7 | 154* | 102*
CC(=O)Nc1nc2ccc(-c3nc4ccccc4o3)cc2s1 | i | 1 | 105* | -4 | 23 | 92* | 75*
Cc1ccc(C(=O)N/N=C/c2ccoc2)cc1C | -1 | 0 | 4 | -3 | 2 | · | ·
O=C(O)c1ccc2c(c1)C(=O)N(CCc1ccccc1)C2=O | -3 | -7 | 85* | -4 | -1 | 174* | 132*
CCOC(=O)c1sc2nc(C)nc(NCc3ccccc3)c2c1C | -1 | 12 | 53* | -3 | 7 | -4 | 0
O=C(Nc1ccccc1)Nc1cc(Cl)cc(Cl)c1 | i | 13 | -1 | 8 | 6 | · | ·
CCC(CO)Nc1ccn2nc(-c3cccs3)cc2n1 (stereo unspecified) | -1 | 2 | 39* | · | 8 | + | +
c1ccc(-c2nc3ccccc3o2)nc1 | i | -4 | 29* | 1 | -5 | 7 | 1
Cc1cccc2cc(C(c3nnnn3Cc3ccccc3)N3CCN(C)CC3)c(=O)[nH]c12 (stereo unspecified) | 0 | · | 5 | 0 | 5 | · | ·
CCOC(=O)c1cc(-c2cccs2)nn1CCC#N | i | -4 | -1 | -2 | 8 | · | ·
Cn1c(NCCCO)nc2c(c1=O)C1(CCCCC1)Cc1ccccc1-2 | 0 | 8 | 65* | 2 | 15 | 122* | 85*
N#Cc1ccc(-c2ccc(OCC(=O)Nc3cccnc3)cc2)cc1 | -1 | 8 | 43* | -2 | 1 | 116* | 85*
CC1(C)Cc2c(c(=S)nc(-c3ccccc3)n2Cc2cccnc2)CO1 | 0 | 7 | 1 | -2 | 13 | · | ·
Cc1ccc(C2=N/C(=C\c3coc4ccccc4c3=O)C(=O)O2)cc1 | · | -2 | · | · | · | · | ·
O=S(=O)(c1ccccc1)n1ccc(-c2cnc(-c3ccccc3)s2)n1 | i | -1 | 2 | 0 | 5 | · | ·
CCN(CC)C(=O)CSc1nnc(CSc2ncccn2)n1C | 0 | -2 | 1 | 2 | -2 | · | ·
CN(C)C(=O)N1CCN(C(=O)[C@H]2O[C@@H](n3ccc(N)nc3=O)[C@H](O)[C@@H]2O)CC1 | · | 4 | · | · | · | · | ·
CC[C@]12c3[nH]c4cc(-c5ccco5)ccc4c3CCN1C(=O)[C@@H](CC(=O)NC(C)(C)C)C[C@@H]2C(=O)N1CCN(C(=O)C2CC2)CC1 | -1 | -3 | 27* | · | 15 | 63* | 52*
CCOC(=O)c1cccc(NC(=O)CN(C)S(=O)(=O)c2ccc(Br)s2)c1 | · | 0 | · | · | · | · | ·
CCOC(=O)C(C)Oc1ccc2c(CC)cc(=O)oc2c1C (stereo unspecified) | 2 | 2 | 31* | 3 | 2 | 74* | 72*
CCOC(=O)N1CCC(N2CCCC(C(=O)c3ccc4cc(OC)ccc4c3)C2)CC1 (stereo unspecified) | 0 | -4 | 107* | 3 | 3 | 116* | 91*
COc1ccc(CC(=O)Nc2ccc(-c3cn4ccccc4n3)cc2)cc1 | 0 | 4 | 66* | -3 | 4 | + | +
COc1cccc(CN(C(=O)c2ccc([N+](=O)[O-])cc2)C2CCS(=O)(=O)C2)c1 (stereo unspecified) | 0 | -18 | 64* | 2 | 12 | 101* | 79*
Cc1ncc([N+](=O)[O-])n1CC(C)O (stereo unspecified) | i | -11 | -3 | -1 | 17 | · | ·
SMILES | Vc quorum ag | PrPC TRFRET | FBA Mtb inh | SARS 3CLpro inh | GDH-TPI counter-1 | Mtb FBA inh conf | GDH-TPI counter-2
COc1ccc2c(-c3ccccc3)cc(SCC(=O)NC(N)=O)nc2c1 | 2 | -2 | 0 | 0 | 5 | · | ·
COc1ccc(CN2CCC(CO)(Cc3cccc(C(F)(F)F)c3)CC2)cc1Cn1cccn1 | 0 | -15 | -1 | 2 | 13 | · | ·
CCCCOCCCNC(=O)C[C@@H]1C[C@@]2(C(=O)OC)CC(C)(C)CC=C2N(Cc2ccccc2)C1=O | · | 6 | · | · | · | · | ·
Fc1ccccc1-c1nc2nc3ccccc3nc2n1CC1CCCO1 (stereo unspecified) | -1 | -18 | 60* | 6 | 59* | -2 | -3
O=C1CC(C(=O)Nc2ccc(O)c(C(=O)O)c2)C(c2ccccc2)O1 (stereo unspecified) | -7 | 1 | 59* | -4 | 8 | 143* | 165*
CCN(CC)CCCNC(=O)c1cn(CC(C)C)c(=O)c2c1c1ccccc1n2C | -1 | 2 | 35* | -6 | 7 | 105* | 95*
COc1ccccc1/C=C\C(=O)NCC(=O)N/N=C(/C)c1cccc([N+](=O)[O-])c1 | 0 | -9 | 1 | -6 | 7 | · | ·
Cc1cc(-c2ccc3ccccc3c2)n2ncnc2n1 | i | -5 | 14 | 1 | 2 | · | ·
COc1ccc(-c2c(C#N)c(N)nc3c2CCC3)cc1 | 0 | 1 | 53* | -2 | 2 | 136* | 93*
CCOP(=O)(OCC)C(Cc1ccc(OC)c(OC)c1)N=C(c1ccccc1)c1ccccc1 (stereo unspecified) | · | -4 | -4 | · | · | · | ·
CSCCC(C(=O)Nc1c(C)cccc1C)n1c(-c2cc(C)cs2)nc2ccccc21 (stereo unspecified) | · | 20 | · | · | · | · | ·
C=CCNC(=O)O/N=C/c1csc([N+](=O)[O-])c1 | i | -34 | 1 | 5 | -5 | · | ·
CCC1CCCCN1Cc1c(O)ccc2c(=O)c(-c3ccccc3OC)coc12 (stereo unspecified) | -1 | -2 | 83* | · | 8 | 43* | 31*
CCC(C)(C(=O)NC1CCCCC1)N(C(=O)C1CCC(=O)N1)c1ccc(C)cc1 (stereo unspecified) | 0 | 1 | 2 | 0 | -2 | · | ·
O=C(O)/C=C\C(=O)Nc1ccccc1C(=O)NCc1ccccc1 | i | -7 | 52* | -3 | 10 | -5 | -3
Cc1ccn2c(c1)nc(=O)c1cc(S(=O)(=O)N3CCCCC3)ccc12 | i | -3 | 54* | 0 | 15 | 45* | 39*
CN1CCN(c2oc(-c3ccc([N+](=O)[O-])cc3)nc2C#N)CC1 | i | -34 | -1 | 2 | 13 | · | ·
CCCCCCN1CCN(C2CN(Cc3ccc([N+](=O)[O-])cc3)S(=O)(=O)C2)CC1 (stereo unspecified) | -1 | -24 | -2 | · | 3 | · | ·
Cc1cc(C)nc(SCc2cn3ccccc3n2)n1 | -1 | -4 | 1 | 0 | -6 | · | ·
CC1=C(C(=O)OC(C)C)C(c2cccnc2)C2=C(CC(C)(C)CC2=O)N1 (stereo unspecified) | -24 | 1 | 79* | 2 | 13 | 31* | 38*
CCOC(=O)Cc1cc(-c2ccc(OC)cc2)nc2ccc3ccccc3c12 | 1 | 2 | 35* | 1 | 3 | 110* | 89*
COc1ccc2c(c1)[C@H]1[C@H](CO2)[C@H](c2ccccc2)[C@]2(C)C(=O)Nc3ccc(C)cc3C(=O)N12 | 0 | 16 | 0 | · | 5 | · | ·
